These results are taken from PubChem BioAssay AID463173 (ICCB-Longwood Screening Facility, Harvard Medical School, 2010).

Screen size: about 52,000 compounds; about 1,700 (3.3%) were called active. Shown is part of a subset that was picked to be rich in actives. Values without a mark were called inactive. No stated cut-off is given here; in the data, active means survival mostly below about 52% (no sharp cut-off); inactive means mostly above about 56%.

For this assay, the system named is Wild type. Nature of the assay: S. aureus survival, RN4220 and DeltatarO strains – OD600, teichoic acid synthesis inhibitors, primary screen (AID 463173). Particulars: S. aureus RN4220 wild type/DeltatarO growth, OD600, 18 h, hits give low values, screened at 18.75 µg/mL (by protocol).
Take `Cc1cccc(N2C(=O)C(CC(=O)Nc3cccc(F)c3)N(CCc3ccncc3)C2=O)c1` (stereo not given): the survival was 84%.
Consider `CCN(CC)C(=O)C1CCN(Cc2ccccc2F)CC1`, for which the survival is 107%.
With `C=CCN1C=C/C(=C\C=C(C#N)C#N)c2ccccc21`, the survival is 102%.
`O=C(CCSCc1cccc(Cl)c1)NCc1ccc(F)cc1Cl`: the survival was 66%.
With `COc1ccc(Cn2c(CO)cnc2SCc2ccccc2)cc1`, the survival is 69%.
For `CC1CCCN(C(=O)CSc2c3c(nc4cc(Cl)ccc24)CCCC3)C1` (stereo not given), the survival is -1% (active).
Regarding `Cc1cccc(Cn2cccc2CNS(=O)(=O)c2ccc(Br)cc2)c1`, the survival was 64%.
With `Cc1cccc(NC(=O)Cn2nnc(C(=O)NCc3cccs3)c2N)c1` the figure was 89%.
With `COc1ccc(NC(=O)CN2CCCN(Cc3ccc(Cl)cc3)S2(=O)=O)cc1Cl` the figure was 67%.
With `Cc1nn(S(=O)(=O)c2ccc(F)cc2)c(C)c1S(=O)(=O)N1CCC(C)CC1`, the survival was -3% (active).
On to `CCOc1ccccc1NC(=O)Cn1nc2c3cc(F)ccc3n(Cc3cccc(C)c3)cc-2c1=O`, for which the survival was 81%.
In the case of `CCOc1ccc(Cn2c(-c3ccc(OCC)c(OC)c3)nc3ccccc32)cc1OC`, the survival was 94%.
In the case of `COC(=O)C1=C(c2ccccc2)c2ccccc2S(=O)(=O)N1CC(=O)Nc1cc(C)ccc1C`, the survival was 77%.
As to `Cc1cccc(C(=O)Nc2ccc(N3CC=C(c4ccccc4C)CC3)c(C(=O)O)c2)c1`, the survival is 66%.
Take `CCOC(=O)c1nnn(-c2nn3nnnc3c3ccccc23)c1C`: the survival is 101%.
Then `CCOc1ccc(CNC(=O)CS(=O)(=O)c2cccc3nsnc23)cc1`, with 126%; and `CCc1ccc(NCc2cc3cc4c(cc3n(CC(=O)Nc3ccc(C)cc3)c2=O)OCO4)cc1`, with 113%; and `Cc1ccc(NC(=O)CCc2c(C)nn(-c3ccc(N4CCCCC4)nn3)c2C)cc1F`, with 146%.
With `O=S1(=O)CCC(c2ccccc2)C1` (stereo not given) the figure was 100%; with `CC1=Nc2cc(C(=O)N3CCCCC3)ccc2Sc2ccc(C)cc21`, 3% (active); with `O=C(NCC1CCCCC1)C1CCCN1C(=O)NC1CCCCC1` (stereo not given), 106%.
As to `Cc1nc2ccccn2c(=O)c1NC(=O)c1ccc(F)c(F)c1`, the survival is 80%.
With `CC(C)=CCc1c(O)cc(O)c2c1OC(c1ccccc1)CC2=O` (stereo not given) the figure was 1% (active); with `O=C(c1ccc(F)cc1)n1nc(-c2ccccc2)nc1NCc1ccc(F)cc1`, 19%.
For the molecule `COc1cccc(Nc2sc(C(=O)c3ccc(F)cc3)c(N)c2C(=O)NCc2ccc(Cl)cc2)c1`, the survival was 0% (active).
With `Cc1ccc(-n2c(=O)c3cccnc3n2CC(=O)Nc2ccc(Br)cc2)cc1C` the figure was 57%.
Then `Cc1cccc(OCc2nc(CC(=O)Nc3ccc(Cl)cc3)cs2)c1`, with 92%.
In the case of `O=C(CNS(=O)(=O)c1ccc(Cl)cc1)NC1CCCC1`, the survival was 103%.
With `COc1ccc(Cn2ccc3nc(C)c(C(=O)Nc4ccc(OC(F)(F)F)cc4)cc3c2=O)cc1` the figure was 90%; with `COc1ccc(CCNC(=O)c2ccc(Cn3c(=O)c4ccccc4n(Cc4ccccc4Cl)c3=O)cc2)cc1OC`, 95%.
Take `Cc1ccc(N(C)C(=O)Cn2cc(S(=O)(=O)N3CCCC3)c(S(=O)(=O)N3CCCC3)c2)cc1`: the survival was 73%.
With `O=C(/C=C\c1ccco1)Oc1cccc2cccnc12` the figure was 1% (active); with `COc1cc(NC(=O)C2CCN(c3cnc4ccccc4n3)CC2)cc(OC)c1OC`, -6% (active).
As for `Cc1cccc(OCC(=O)N(Cc2ccccc2)c2ccccn2)c1`, the survival was 87%.
Take `CCOc1cc(CNCCSc2nnnn2C)cc(Cl)c1OCc1ccc(Cl)cc1`: the survival was -2% (active).
`COc1ccc(-c2noc(C(C)NC(=O)c3ccco3)n2)cc1` (stereo not given): the survival is 107%.
With `CN(C1CCCCC1)S(=O)(=O)Cc1ccccc1` the figure was 94%.
With `COc1ccccc1CNc1nc(-c2ccco2)nn1C(=O)c1cc(OC)c(OC)c(OC)c1`, the survival was 69%.
Turning to `COc1ccc2cc3cc(C(=O)NCc4ccc(C)cc4)oc3nc2c1`, the survival is 89%.
Consider `CCOC(=O)c1c(NC(=O)COc2cccc(C)c2C)sc(C(C)=O)c1C`, for which the survival is 130%.
Then `CCOc1ccc(-c2ncccc2O)cc1`, with 106%; and `O=C(COc1ccccc1)Nc1ccc2nc(SCCOc3ccccc3)sc2c1`, with 94%; and `Cc1ccc(-c2cn3c(n2)sc2cc(C(=O)NCCC4=CCCCC4)ccc23)c(C)c1`, with 100%.
On to `O=C(NCc1ccc(F)cc1)C1CCCCN1S(=O)(=O)c1ccc(F)cc1` (stereo not given), for which the survival is 0% (active).
Then `Cc1ccc(CNC(=O)Cc2c(C(=O)O)c(C)cn2C)cc1`, with 85%.
In the case of `COc1cccc(NC(=O)Cn2nc(N3CCN(c4ccccc4)CC3)ccc2=O)c1`, the survival was 85%.
With `Cc1ccc(NC(=O)Cn2c(=O)n(CCCCC(=O)NCc3ccccc3Cl)c(=O)c3ccccc32)cc1C` the figure was 74%; with `CC(=O)Nc1ccc(NC(=O)c2cc3sccc3n2Cc2ccc(Cl)cc2)cc1`, 91%; with `COc1ccc(-c2noc(CN(C(=O)c3cc(OC)c(OC)cc3OC)C(C)C)n2)cc1`, 86%.
On to `Cc1ccc(Cl)cc1N1CCN(CCCNC(=O)Cn2ncc3c([nH]c4ccccc43)c2=O)CC1`, for which the survival is 99%.
Then `CCOc1ccccc1NS(=O)(=O)c1ccc2c(c1)oc(=O)n2C`, with 82%; and `COc1ccc(NCc2nnc3n2CCCCC3)c(OC)c1`, with 73%; and `COc1ccc(-c2nc(CSCC(=O)NCCc3ccc(C)cc3)c(C)o2)cc1OC`, with 72%.
With `CCCN1CCN(c2cc3c(cc2F)c(=O)c(S(=O)(=O)c2ccc(CC)cc2)cn3CC)CC1` the figure was 70%.
With `Cc1nn(-c2ccc(F)cc2)c(-n2cccc2)c1C(=O)NCCCN1CCN(c2cccc(Cl)c2)CC1`, the survival was 110%.
In the case of `CCCc1nn2c(=O)cc(COC(=O)c3ccc(NC(=O)COc4ccccc4F)cc3)nc2s1`, the survival is 121%.
Regarding `CCc1ccc(NC(=O)c2ccc3oc(=O)n(Cc4ccccc4)c3c2)cc1`, the survival was 1% (active).
On to `CCOC(=O)c1c(C)oc2nc(C)nc(Nc3ccc(C)c(Cl)c3)c12`, for which the survival is 80%.
For `Cc1ccc(S(=O)(=O)c2nc(-c3cccc(C)c3)oc2N2CCN(c3ccccc3)CC2)cc1`, the survival is 117%.
As for `Cc1ccc(-c2nnn(CC(=O)N(CC(=O)NCCC(C)C)c3ccc(F)cc3)n2)cc1`, the survival is 84%.
Take `CSc1ccc(CNC(=O)c2ccccc2NC(=O)c2nsc3ccccc23)cc1`: the survival was 90%.
For `COc1ccc(C(=O)/C=C/c2cn(CC(O)CN(CC(C)C)CC(C)C)c3ccccc23)cc1` (stereo not given), the survival is 44%.
With `Cc1ccc(C(=O)Nc2ccccc2)cc1S(=O)(=O)Nc1ccc(Br)cc1` the figure was 7% (active); with `CN(C)c1ccc(C(CNS(=O)(=O)c2ccccc2)N2CCc3ccccc32)cc1` (stereo not given), 80%.
Turning to `Cc1c2cnn(-c3ccccc3)c(=O)c2c(C)n1C(C)C(=O)NCc1cccc(Br)c1` (stereo not given), the survival is 71%.
Then `CC(C(=O)Nc1ccc(OC(F)(F)F)cc1)N1Cc2ccccc2C1=O` (stereo not given), with -3% (active); and `Cc1ccc(Nc2c(-c3ccc(C)o3)nc3cccc(C)n23)cc1`, with 21% (active).
With `COc1cccc(N2CCN(C(=O)c3cnc4c(-c5ccccc5)c(C)nn4c3C)CC2)c1` the figure was 76%.
Then `CC(NCc1ccc2c(c1)OCO2)C(=O)NC1CCCCC1` (stereo not given), with 103%; and `CC1CCN(C(=O)c2c(NC(=O)c3ccccc3Cl)sc3c2CCC(C(C)(C)C)C3)CC1` (stereo not given), with 2% (active); and `Cc1nnc(C)c2c(C)n(-c3ccc4c(c3)OCO4)c(C)c12`, with 111%.
For `CCN(CC)CCNC(=O)c1ccc2c(=O)n3nc(Nc4cccc(Cl)c4C)sc3nc2c1`, the survival was 153%.
For the molecule `O=C(Nc1ccc(F)cc1)Nc1csc2c1CCCC2`, the survival is 12%.
`Cc1c(Cl)cccc1NC(=O)C(CCS(C)(=O)=O)N1Cc2ccccc2C1=O` (stereo not given): the survival was 74%.
Then `Cc1ccc(C(=O)Nc2ccc(-n3c(C)nc4ccccc4c3=O)cc2)cc1[N+](=O)[O-]`, with 121%; and `Cc1ccc(CNc2ccc(-c3nc(-c4ccncc4)no3)cc2[N+](=O)[O-])cc1`, with 87%; and `COc1cc(N(C(=O)c2ccco2)C(C(=O)NC2CCCC2)c2ccc(C)cc2)ccc1-n1cnnn1` (stereo not given), with 105%.
Take `CCC(C)c1ccc(OCC(=O)Nc2ccc(-c3nc4ncccc4o3)cc2)cc1` (stereo not given): the survival was 60%.
Then `CCc1ccc(NC(=O)C2CCN(c3nc(-c4ccc(OC)cc4)no3)CC2)cc1`, with 66%; and `CC1(C)N=C2C(=[N+]1[O-])CCC/C2=N/O`, with 110%.
With `CN(C)CCNC(=O)Cc1ccc(NC(=O)N2CCCCc3ccccc32)cc1` the figure was 75%; with `COc1ccc(-c2nc(SCC(=O)NC(C)CCc3ccccc3)n[nH]2)cc1` (stereo not given), -1% (active); with `Cc1ccc2[nH]c(CSc3nnc(NC(=O)c4ccc(Cl)cc4)s3)cc(=O)c2c1`, 71%.
Then `S=c1nc(CNc2ccccc2)[nH][nH]1`, with 95%; and `Cc1ccc(Cn2c(SCC(=O)NCc3ccccc3)nc3ccsc3c2=O)cc1`, with 76%.
Take `CCCCCOc1ccc(Cn2c(=O)oc3ccc(C)cc32)cc1OC`: the survival is -6% (active).
With `COc1ccc(C2C(=O)N(C3CCC(C)CC3)CC(=O)N2CCC2=CCCCC2)cc1OC` (stereo not given) the figure was -3% (active).
Consider `Cc1ccc(CNC(=O)CSCc2ccc(F)cc2)cc1`, for which the survival was 101%.
Then `CCOC(=O)c1ccccc1NC(=O)NCc1cccn1Cc1ccc(F)cc1`, with 84%.
Then `Cc1cc(C)cc(Nc2nc3ccccc3nc2-n2nc(C)cc2C)c1`, with 8% (active).
With `CCOc1ccccc1N1CC(c2nc3ccccc3n2CCCCOc2ccccc2)CC1=O` (stereo not given) the figure was 73%.
With `COc1cccc(NC(=O)c2cnc(SCC(=O)N3CCCc4ccccc43)n(C)c2=O)c1`, the survival was 54%.
For the molecule `Cc1cccc(CNC(=O)CCn2ccc3cc(S(=O)(=O)N4CCCC4)ccc32)c1`, the survival is 76%.
Then `CCCn1c2ccccc2c2cnn(CC(=O)NCC3CCN(Cc4ccccc4C)CC3)c(=O)c21`, with 14% (active); and `Cn1nnc2c(N3CCN(c4ccccc4)CC3)ncnc21`, with 88%.
